Sampled rows, rich in hits. Any-hit rate of the full collection: about 4.3%.
Giardia kill: Giardia lamblia killing; 340,000 tested, 0.15% active; Giardia lamblia trophozoite viability; activity change, % at 7.66 µM, hits read low; in the data active means activity change below about -80%; inconclusive means between about -30% and that limit;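 further: parasites exposed to compound for two days anaerobically before the ATP read; on the % scale 0 is the no-effect control and ±100 the full control effect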
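Giardia trophozoites, 100 cells per well, were exposed to compounds for 48 hrs at 37 deg C under anaerobic conditions; viability was then read as ATP content by bioluminescence after 15-30 min at room temperature.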
SW480 rereplic: inducers of DNA re-replication in SW480 colon cancer cells; 340,000 tested, 1.8% active; Potency, µM (titrated, usually from 46.1 µM), for the others: at the highest dose re-replication activation, actives largely listed as activators; SW480 DNA re-replication, Hoechst DNA content imaging, 48 h; further: potency means the concentration at half of the fitted maximal effect; % of control where 0% means no effect; nearly all actives have a fitted effect of over 55% in size
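Quantitative HTS format with DMSO vehicle controls; 48 hr drug incubation at 37 C, then 40 min Hoechst staining and scanning imager measurement at 405 nm excitation.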
MCF10A rereplic: induces DNA re-replication in MCF 10a normal breast cells; MCF 10A DNA re-replication, Hoechst nuclear intensity, 48 h; 350,000 tested, 2.9% active; Potency, µM (doses to about 46.1 µM), for the others: top-dose activity, positive = re-replication, hits mostly activators; further: potency means the concentration at half of the fitted maximal effect; % of control where 0% means no effect; nearly all actives have a fitted effect of over 50% in size
uPA surface inh: cell surface uPA generation inhibition. cell surface uPA generation assay, qHTS. Potency, µM (top dose mostly 38.3 µM), inactives show at the top dose activity change, negative = inhibition, most hits filed as inhibitors. 330,000 tested, 0.31% active; active means well fitted inhibition curve with a large enough effect; inconclusive means small, poorly fitted or top-dose-only effect; inactive means no such curve, though single readings can be large or run the other way; tested in mouse RAW 264.7 cells; further: potency means the concentration at half of the fitted maximal effect; on the % scale 0 is the no-effect control and ±100 the full control effect; nearly all actives have a fitted effect of over 55% in size
The depositor's hits bear a star; u = inconclusive; x = no result given; ! = not active in a repeat. Unless noted, the call rests on the fitted dose curve; in most records, active means well fitted activation curve with a large enough effect; inconclusive means small, poorly fitted or top-dose-only effect; inactive means no such curve, though single readings can be large or run the other way.

SMILES	Giardia kill	SW480 rereplic	MCF10A rereplic	uPA surface inh
Cc1cc(O)cc2c1O[C@](C)(CCC[C@H](C)CCC[C@H](C)CCCC(C)C)CC2	x	6.1%	18.8%	x
CCOC(=O)C1CCN(/C=C2/C(=O)NC(=S)N(c3ccccc3F)C2=O)CC1	-1.4	-2.0%	-3.0%	-8.6%
O=C(CSc1ncnc2c1nnn2-c1ccc(F)cc1)NCC1CCCO1 (configuration not stated)	47.5	u	u	-6.8%
CN(CCc1ccccc1)C(=O)c1ccc(NC(=O)Cc2ccc([N+](=O)[O-])cc2)cc1	13.1	-2.3%	-22.0%	u
Clc1ccc(C[n+]2c(-c3ccccc3)cc(-c3ccccc3)cc2-c2ccccc2)cc1	11.3	5.2%	u	u
Cc1ccc(C(c2nnnn2Cc2ccccc2)N2CC=C(c3ccc(F)cc3)CC2)cc1 (configuration not stated)	-90.2*	2.4%	-0.3%	10.1%
COC1=CC(=O)CC(C)C12Oc1c(Cl)c(OC)cc(OC)c1C2=O (configuration not stated)	-17.3	23.1µM*!	u	u
CC[C@@]1(c2ccccc2OC)ON(c2ccccc2C(F)(F)F)C1=O	13.1	u	u	u
Nc1ccc(N2CCN(Cc3ccccc3Cl)CC2)c(Cl)c1	-3.3	1.6%	20.6µM*	13.8%
CN(CC(=O)Nc1ccc(N2CCOCC2)cc1)CC(=O)Nc1cccc(C#N)c1	-4.3	u	15.6%	1.8%
CCN1C(=O)C(=C2C=C(C)N(Cc3ccco3)C(C)=C2)C(=O)N(CC)C1=S	-12.4	u	13µM*	-0.8%
CCN(CC)C(=O)c1c(C)[nH]c(=S)c(C#N)c1-c1ccco1	-8.6	u	u	-1.3%
CC(C)c1ccc(C(O)P(=O)(OCc2ccccc2)c2ccc(N(C)C)cc2)cc1 (configuration not stated)	-9.9	1.9%	u	-23.0%
Cc1cccn2c(=O)c3cc(C(=O)N4CCC5(CC4)OCCO5)n(C)c3nc12	1.2	7.31µM*	2.59µM*	-11.8%
COc1ccc(NC(=O)c2c(C)nn(Cc3ccccc3Cl)c2Cl)cc1Cl	-6.4	-4.9%	16.4µM*	-8.7%
CC12CCC3C(CC=C4CC(O)CCC43C)C1C/C(=C\c1ccccc1F)C2=O (configuration not stated)	-12.9	7.6%	6.51µM*	6.3%
C[N+]1(C)[C@@H]2CC(OC(=O)[C@@H](CO)c3ccccc3)C[C@@H]1[C@H]1O[C@H]12 (some centres not stated)	x	5.7%	9.6%	x
O=C(NCC1CCCO1)c1cc2c([nH]c3ccccc32)c(-c2cccc(Cl)c2)n1 (configuration not stated)	-0.1	20.6µM*	u	u
O=c1c2cc(N3CCOCC3)ccc2[nH]c(=S)n1Cc1ccc(Cl)cc1	11.5	12.8%	2.59µM*	-1.4%
CC(C)[C@@]1(NC(=O)[C@@H]2C[C@@H]3c4cccc5[nH]cc(c45)C[C@H]3N(C)C2)O[C@@]2(O)[C@@H]3CCCN3C(=O)[C@H](Cc3ccccc3)N2C1=O	14.8	18.4µM*!	20.6µM*!	u
ClCCN(CCCl)c1ccc(C=Cc2ccncn2)cc1	-26.0	u	14.6µM*	-8.9%
Oc1c(Br)cc(Br)cc1Oc1ccc(Br)cc1Br	x	5.0%	5.8µM*	x
Cc1nc2ccccc2c2oc(C(=O)N3CCN(C4CCCCC4)CC3)cc12	-7.6	-3.9%	2.7%	u
C=C1C(C)C2C(Cc3ccccc3)NC(=O)C23OC(=O)/C=C/C(O)CCCC(C)C/C=C/C3C1O (configuration not stated)	-19.4	9.2µM*	6.51µM*	-10.7%
CC1=NCCc2c1[nH]c1cc(O)ccc21	-4.5	u	u	-8.2%
SMILES	Giardia kill	SW480 rereplic	MCF10A rereplic	uPA surface inh
Cc1ccccc1CN1Cc2cnnn2-c2ccccc2C1C#N (configuration not stated)	-2.3	u	6.51µM*	u
Cc1[nH]c2ccc(OC(F)(F)F)cc2c1CCNCc1ccc(Cl)cc1	0.7	16.4µM*	u	1.6%
O=c1[nH]c(=O)n(Cc2ccccc2Cl)c(O)c1/C=C1/C=CC=N1	9.0	14.6µM*	6.51µM*	-11.5%
CN(C)C(=O)Oc1ccc(OCc2n(C)c3ccccc3[n+]2C)cc1	19.5	16.4µM*	4.5%	4.9%
ClCCN(CCCl)c1ccc(C=NNc2ncccn2)cc1	22.5	u	u	-11.8%
O=[N+]([O-])/C=C/c1c(Cl)cccc1Cl	0.6	6.51µM*	3.66µM*	-8.5%
CC(CCC(=O)O)C1CCC2C3C(=O)C[C@@H]4CC(=O)CC[C@@]4(C)C3CC(=O)[C@]12C (some centres not stated)	x	u	9.7%	x
CN(C)C1C(=O)C(C(N)=O)C(=O)C2(O)C(=O)C3C(=O)c4c(O)cccc4C(C)(O)C3C(O)C12 (configuration not stated)	x	-0.6%	-2.9%	x
O=C1CC(c2cccc(Br)c2)c2cc3c(cc2N1)CCC3 (configuration not stated)	4.7	-3.1%	u	u

Screening data: PubChem BioAssay, National Center for Advancing Translational Sciences (NCATS)
